Measurements as given in PubChem BioAssay (NCI).
This is part of a sample that, as a whole, favours compounds with a hit. Of some 83,000 tested, about 20% had one in any assay.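 Growth was measured after 48 h exposure to one concentration of compound in 96-well plates. Values under 10 count as active.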 Active and inactive are the calls of the source.

How the values were obtained:
Test in all cases: NCI-60 one-dose screen, 48 h (100 = growth as untreated, 0 = no growth, -100 = all killed)
Settings in all cases: 10 µM unless noted
NCI-H23 lung = system: NCI-H23 lung
NCI-H226 lung = system: NCI-H226 lung
NCI-H322M lung = system: NCI-H322M lung
HOP-62 NSCLC = system: HOP-62 NSCLC
NCI-H460 lung = system: NCI-H460 lung
HOP-92 NSCLC = system: HOP-92 NSCLC
NCI-H522 lung = system: NCI-H522 lung
A549/ATCC NSCLC = system: A549/ATCC NSCLC
786-0 renal = system: 786-0 renal
COLO 205 colon = system: COLO 205 colon

For `CCCCCCCCCCCCCCCC1=NCC[N+]1(CCO)CCO`, the growth (NCI-H23 lung) was 53.7% (inactive), the growth (NCI-H226 lung) was 73.4% (inactive) and the growth (NCI-H322M lung) was 84.7% (inactive). The growth (HOP-62 NSCLC) was 57.7% (inactive), the growth (NCI-H460 lung) was 3.37% (active) and the growth (HOP-92 NSCLC) was 5.24% (active). The growth (NCI-H522 lung) was 40.8% (inactive), the growth (A549/ATCC NSCLC) was 50% (inactive) and the growth (786-0 renal) was 55.5% (inactive). For the same molecule, the growth (COLO 205 colon) was 82.8% (inactive).
`Clc1ccc(Nc2ncnc3c2sc2ncccc23)cc1` was tested, and the growth (NCI-H23 lung) was 3.68% (active), the growth (NCI-H226 lung) was 31.5% (inactive) and the growth (NCI-H322M lung) was 45.9% (inactive). For the same molecule, the growth (HOP-62 NSCLC) was 15.7% (inactive), the growth (NCI-H460 lung) was 10.3% (inactive) and the growth (HOP-92 NSCLC) was 50.4% (inactive). For the same molecule, the growth (NCI-H522 lung) was 31.5% (inactive), the growth (A549/ATCC NSCLC) was 27.9% (inactive) and the growth (786-0 renal) was 13.6% (inactive). The growth (COLO 205 colon) was 30.2% (inactive).
For `CCCCNCC(O)c1cc(-c2ccc(C(F)(F)F)cc2)nc(-c2ccc(C(F)(F)F)cc2)c1` (stereo not given), the growth (NCI-H23 lung) was -63.9% (active), the growth (NCI-H226 lung) was -76.2% (active) and the growth (NCI-H322M lung) was -74.3% (active). For the same molecule, the growth (HOP-62 NSCLC) was -90.5% (active), the growth (NCI-H460 lung) was -76.7% (active) and the growth (HOP-92 NSCLC) was -86% (active). The growth (NCI-H522 lung) was -79% (active), the growth (A549/ATCC NSCLC) was -83.5% (active) and the growth (786-0 renal) was -78.7% (active). For the same molecule, the growth (COLO 205 colon) was -87.2% (active).
`COS(=O)(=O)CCN(CCOS(C)(=O)=O)S(C)(=O)=O` was tested, and the growth (NCI-H23 lung) was 105% (inactive), the growth (NCI-H226 lung) was 100% (inactive) and the growth (NCI-H322M lung) was 108% (inactive). The growth (HOP-62 NSCLC) was 109% (inactive), the growth (NCI-H460 lung) was 101% (inactive) and the growth (HOP-92 NSCLC) was 89.1% (inactive). For the same molecule, the growth (NCI-H522 lung) was 78.2% (inactive), the growth (A549/ATCC NSCLC) was 90.1% (inactive) and the growth (786-0 renal) was 97.9% (inactive). The growth (COLO 205 colon) was 117% (inactive).
In the case of `COc1ccc2[nH]c(O)c(/C=c3/ccc4c(c3)N=C(c3ccc(F)cc3)N=4)c2c1`, the growth (NCI-H23 lung) is reported as 71.7% (inactive), the growth (NCI-H226 lung) is reported as 85.4% (inactive) and the growth (NCI-H322M lung) is reported as 49.4% (inactive). For the same molecule, the growth (HOP-62 NSCLC) was 34.2% (inactive), the growth (NCI-H460 lung) was 36.9% (inactive) and the growth (HOP-92 NSCLC) was 4.86% (active). The growth (NCI-H522 lung) was 81% (inactive), the growth (A549/ATCC NSCLC) was 37.6% (inactive) and the growth (786-0 renal) was -30.1% (active). For the same molecule, the growth (COLO 205 colon) was 72.9% (inactive).
In the case of `O=C1OCC2=C1C(c1ccc(Cl)c(Cl)c1)c1cc3c(cc1N2CCO)CCC3` (stereo not given), the growth (NCI-H23 lung) is reported as 31.5% (inactive), the growth (NCI-H226 lung) is reported as 24% (inactive) and the growth (NCI-H322M lung) is reported as 42% (inactive). For the same molecule, the growth (HOP-62 NSCLC) was 38.9% (inactive), the growth (NCI-H460 lung) was 5.49% (active) and the growth (HOP-92 NSCLC) was 82% (inactive). The growth (NCI-H522 lung) was -14.8% (active), the growth (A549/ATCC NSCLC) was 21.6% (inactive) and the growth (786-0 renal) was 27.5% (inactive). For the same molecule, the growth (COLO 205 colon) was 6.1% (active).
`C=CCn1c(C)nc2cc(Nc3nc(Nc4ccc5nc(C)n(CC=C)c5c4)nc4ccccc34)ccc21` was tested, and the growth (NCI-H23 lung) was 94.2% (inactive), the growth (NCI-H226 lung) was 99.8% (inactive) and the growth (NCI-H322M lung) was 109% (inactive). For the same molecule, the growth (HOP-62 NSCLC) was 101% (inactive), the growth (NCI-H460 lung) was 117% (inactive) and the growth (HOP-92 NSCLC) was 79.8% (inactive). For the same molecule, the growth (NCI-H522 lung) was 99.1% (inactive), the growth (A549/ATCC NSCLC) was 96.3% (inactive) and the growth (786-0 renal) was 113% (inactive). For the same molecule, the growth (COLO 205 colon) was 108% (inactive).
For `Cc1nc2c(-c3cnc(N)nc3)nc(N3CCOCC3)nc2n1C(C)C`, the growth (NCI-H23 lung) was 16.5% (inactive), the growth (NCI-H226 lung) was -1.05% (active) and the growth (NCI-H322M lung) was -5.38% (active). For the same molecule, the growth (HOP-62 NSCLC) was -12.7% (active), the growth (NCI-H460 lung) was 12.2% (inactive) and the growth (HOP-92 NSCLC) was -17.2% (active). For the same molecule, the growth (NCI-H522 lung) was 4.22% (active), the growth (A549/ATCC NSCLC) was -1.09% (active) and the growth (786-0 renal) was -8.16% (active). For the same molecule, the growth (COLO 205 colon) was -2.93% (active).
With `Clc1cn2cc(-c3ccc(Cl)c(Cl)c3Cl)nc2s1` the growth (NCI-H23 lung) was 92.7% (inactive), the growth (NCI-H226 lung) was 90.1% (inactive) and the growth (NCI-H322M lung) was 91.9% (inactive). The growth (HOP-62 NSCLC) was 86.7% (inactive), the growth (NCI-H460 lung) was 109% (inactive) and the growth (HOP-92 NSCLC) was 85.8% (inactive). The growth (NCI-H522 lung) was 91.4% (inactive), the growth (A549/ATCC NSCLC) was 103% (inactive) and the growth (786-0 renal) was 99.9% (inactive). For the same molecule, the growth (COLO 205 colon) was 106% (inactive).
For `CC(=O)c1c(C)nc(-c2cc(C)cc(Cl)c2)nc1-c1cccc(Oc2ccccc2)c1`, the growth (NCI-H23 lung) was 86% (inactive), the growth (NCI-H226 lung) was 84% (inactive) and the growth (NCI-H322M lung) was 91% (inactive). The growth (HOP-62 NSCLC) was 76.2% (inactive), the growth (NCI-H460 lung) was 36.1% (inactive) and the growth (HOP-92 NSCLC) was 38% (inactive). The growth (NCI-H522 lung) was 59% (inactive), the growth (A549/ATCC NSCLC) was 69.1% (inactive) and the growth (786-0 renal) was 70.3% (inactive). The growth (COLO 205 colon) was 70.2% (inactive).
For `O=C(Nc1ccc(Br)cc1)Nc1ccccc1Cl`, the growth (NCI-H23 lung) was 63.2% (inactive), the growth (NCI-H226 lung) was 80% (inactive) and the growth (NCI-H322M lung) was 119% (inactive). For the same molecule, the growth (HOP-62 NSCLC) was 92.7% (inactive), the growth (NCI-H460 lung) was 93.3% (inactive) and the growth (HOP-92 NSCLC) was 90.5% (inactive). The growth (NCI-H522 lung) was 56.8% (inactive), the growth (A549/ATCC NSCLC) was 82.5% (inactive) and the growth (786-0 renal) was 83.4% (inactive). The growth (COLO 205 colon) was 106% (inactive).
